High-throughput results: PubChem BioAssay, Buhrlage Lab, Dana-Farber Cancer Institute and Novartis Institutes for BioMedical Research (Cambridge, Mass)
Rows were chosen to be rich in hits. Some 12% of all compounds tested hit in one or more screens of this group.
USP17 block: inhibitors of human USP17 deubiquitinase; purified USP17, Ub-rhodamine cleavage fluorescence, 3 h; inhibition, % at 50 µM; 6.5% of 47,000 active; AID 1645855, 2021
USP28 inh: inhibitors of human USP28 deubiquitinase. Ubiquitin carboxyl-terminal hydrolase 28 (Homo sapiens), Q96RU2. purified USP28, Ub-rhodamine cleavage fluorescence, 30 min. inhibition, % at 25 µM. 3% of 47,000 active
USP30 block: inhibitors of human USP30 deubiquitinase; purified USP30, Ub-rhodamine cleavage fluorescence; 5.3% of 47,000 active; Ubiquitin carboxyl-terminal hydrolase 30 (Homo sapiens), Q70CQ3; inhibition, % at 25 µM
Target sequence (Q70CQ3 whole entry, looked up): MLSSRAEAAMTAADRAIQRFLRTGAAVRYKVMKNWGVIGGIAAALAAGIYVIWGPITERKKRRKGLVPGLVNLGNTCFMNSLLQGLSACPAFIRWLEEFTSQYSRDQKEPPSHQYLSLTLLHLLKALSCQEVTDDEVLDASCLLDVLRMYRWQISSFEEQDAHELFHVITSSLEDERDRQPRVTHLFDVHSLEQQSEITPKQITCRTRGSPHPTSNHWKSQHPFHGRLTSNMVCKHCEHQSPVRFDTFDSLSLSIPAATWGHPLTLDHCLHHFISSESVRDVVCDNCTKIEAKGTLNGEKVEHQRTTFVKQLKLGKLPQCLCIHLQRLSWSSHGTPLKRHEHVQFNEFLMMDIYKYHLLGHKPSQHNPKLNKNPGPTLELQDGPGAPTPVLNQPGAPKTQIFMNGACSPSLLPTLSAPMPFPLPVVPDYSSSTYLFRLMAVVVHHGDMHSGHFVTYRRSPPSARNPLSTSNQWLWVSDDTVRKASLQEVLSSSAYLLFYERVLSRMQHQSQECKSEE
OTUD3 inh: inhibitors of human OTUD3 deubiquitinase; OTU domain-containing protein 3 (Homo sapiens), Q5T2D3; inhibition, % at 25 µM; purified OTUD3, Ub-rhodamine fluorescence, 2 h; 0.7% of 47,000 active
Numbers stand for hits; - = inactive; . = not tested or not shown. No stated cut-off is given here; in the data, active means inhibition above about 30%; inactive means the rest.

SMILES	USP17 block	USP28 inh	USP30 block	OTUD3 inh
CCCc1nc2sc3c(NC4CCCCC4)ncnc3c2c2c1CCC2	-	75	-	-
c1ccc(-c2n[nH]c(C3CCCN3)n2)cc1 (stereo not drawn)	-	-	-	-
O=C(Cn1cnc(S(=O)(=O)N2CCCCC2)c1)Nc1ccc2c(c1)OCO2	35.3	-	-	-
O=C(Cc1ccccc1)N1CCC(c2nc3c(nnn3Cc3ccc(F)cc3)c(=O)[nH]2)CC1	-	-	31.2	-
Cc1sc(-c2cccnc2)nc1OC(=O)c1ccc(Cl)c(Cl)c1	38	-	62	-
O=C(O)c1ccc(CN2CC[C@H](c3nc4ccc(F)cc4[nH]3)C2)cc1	-	-	-	-
Cc1cc(-c2ccc(S(=O)(=O)NCc3ccc(Cl)cc3)s2)on1	77	59	59	-
COC(=O)c1ccc(Nc2cc(C)nc3cc(C(F)(F)F)ccc23)cc1	64	-	66	-
Nc1cc2nc3ccccc3oc-2cc1=O	45	-	-	-
COc1ccc(NC(=O)c2ccc(-c3ccc(N4CCCC4)nn3)cc2)c(OC)c1	41	-	-	-
COc1cnc(CSc2ncccn2)cc1OCC(=O)Nc1ccccc1F	-	-	-	-
CCn1cnc2c1c(=O)n(CC(=O)NCc1ccc3c(c1)OCO3)c(=O)n2Cc1ccccc1	37	-	-	-
COc1cccc(NC(=O)c2cnc3c(c2)c(=O)n(C)c(=O)n3C)c1	-	41.1	70.7	-
CC(=O)Nc1ccc(O)c(-c2nc3cc(C)ccc3o2)c1	51	-	-	-
CCCCc1nc2sc3c(SCC(=O)OC)ncnc3c2c2c1CCC2	-	-	-	-
Cn1c(=O)sc2cc(NC(=O)c3ccc(Cl)cc3)ccc21	-	-	-	-
Cc1cc(C)n(-c2ccc(C(=O)Nc3nc(C)c(C)s3)nn2)n1	-	-	-	-
O=C(NC1CC1)c1c(NC(=O)C2c3ccccc3Oc3ccccc32)sc2c1CCCC2	-	-	-	-
CSCCC(NC(=O)c1sccc1C)c1nnc2ccccn12 (stereo not drawn)	-	-	41	-
O=C(CN1CCOCC1)Nc1nc(-c2ccc3c(c2)CCN3C(=O)c2ccccc2F)cs1	30	-	-	-
O=C(Cc1ccc(Cl)cc1)Nc1ccc2nn(-c3ccc(F)cc3)nc2c1	44.8	.	.	-
CNC1C(O)C(OC2C(N)CC(N)C(OC3OC(C(C)N)=CCC3N)C2O)OCC1(C)O (stereo not drawn)	-	-	-	-
CCOC(=O)C(C)Sc1ncnc2c1sc1nc(N3CCCC3)c3c(c12)CC(C)(C)OC3 (stereo not drawn)	-	-	-	-
Cc1ccc(-c2noc(-c3nnc(SCC(=O)NC4CCCC4)n3C)n2)cc1	53	-	-	-
CC(=O)Nc1ccc(-c2nc(Cn3cc(C)cn3)c(C)o2)cc1	-	33.4	-	-
SMILES	USP17 block	USP28 inh	USP30 block	OTUD3 inh
Cc1ccccc1-c1nc(-c2cccc(C(=O)N3CCCC3)c2)no1	-	-	36	-
Cc1ccc(NC(=O)COC(=O)Cn2cnc3c2c(=O)n(C)c(=O)n3C)cc1	-	-	-	-
Cc1c(Cl)cccc1NC(=O)CSc1nc2cn(C)nc2c(=O)n1CC1CC1	-	-	-	-
COc1ccc(-c2cc(Nc3ncnc4sccc34)ccc2OC)cc1	-	-	-	-
Cc1cc(SCc2ncon2)c(C)cc1Cl	.	69	-	-
Cc1nc(-c2ccccc2)sc1C(=O)NCc1ccc2c(c1)OCO2	-	-	-	-
Cc1csc2ncc(C(=O)N3CCN(c4ccccc4)CC3)c(=O)n12	-	-	-	-
Cn1cnnc1Sc1ncnc(N)c1[N+](=O)[O-]	-	-	34	-
Cc1cc(-c2cnc(NC3CCCC3)nc2[C@H]2CCCO2)on1	-	.	.	-
COc1ccc(F)cc1-c1cccc(CC2(C(=O)NC3CC3)CCOCC2)c1	-	-	-	-
N#Cc1ccc(NC(=O)COc2ccc3oc4ccccc4c3c2)cc1	45.2	-	-	-
CC(=O)NC(Cc1ccccc1F)C(=O)NC1CCN(c2c3c(nc4ncnn24)CCC3)CC1 (stereo not drawn)	-	-	-	-
COCCCNC(=O)c1ccc(Cn2c(=O)c3ccccc3n(CC(=O)Nc3ccc(OC)cc3OC)c2=O)cc1	75	.	.	-
CCN1CCc2cc(C(=O)NC)c(NCC3CC3)nc2CC1	-	-	-	-
CCc1nn2c(CNC(=O)Cc3ccccc3)c(C)nc2s1	-	-	-	-
Cc1ccc(NC(=O)N2CCC3(CC2)N=C(c2ccccc2)C(=O)N3)cc1C	37	-	-	-
Cc1c(O)c(O)c(O)c(C=O)c1C=O	61.9	68.3	70.5	-
O=C(/C=C1\NCCc2cc3c(cc21)OCCCO3)c1ccc(OC(F)(F)F)cc1	-	-	-	-
COc1cc(C(=O)N(Cc2ccccc2)c2nc3ccccc3s2)cc(OC)c1OC	-	-	-	-
O=C(NCc1csc(-c2ccccc2)n1)c1ccccc1F	-	-	-	-
Cc1noc(-c2ccc(-n3ncc(C(=O)NCc4ccccc4F)c3C)nc2)n1	40	-	43	-
Cc1nc2ccc(C(=O)Nc3cc(Cl)cc4cccnc34)cc2nc1C	63	-	-	-
O=C(Nc1ncc2c(n1)CC(c1ccc(Cl)cc1)CC2=O)c1ccco1 (stereo not drawn)	-	-	-	-
Cc1ccc2c(c1C)NC(=O)[C@]21N2CCC[C@H]2[C@@H](C(=O)c2cc3ccccc3o2)[C@]12C(=O)Nc1ccccc12	44	-	-	-
CCOc1ccc(-c2csc3ncn(CC(=O)NCc4ccccc4)c(=O)c23)cc1	36.7	-	-	-
SMILES	USP17 block	USP28 inh	USP30 block	OTUD3 inh
CCS(=O)(=O)c1ccccc1C(=O)Nc1cnc2c(c1)c(C)nn2C	-	-	-	-
COc1ccc(OC)c(-c2cn3ccn(-c4ccc(F)c(Cl)c4)c(=O)c3n2)c1	38.7	-	-	-
Cc1ccc2c(c1)c(=O)c(C(=O)c1ccccc1)cn2CC(=O)Nc1ccc2c(c1)OCCO2	62.1	-	-	-
COc1ccc(CNC(=O)CN2CCN(Cc3ccccc3C)C2=O)cc1	-	-	-	-
O=S(=O)(Nc1cccc(-c2nnc(-c3ccccc3)o2)c1)c1ccccc1	-	-	-	-
CCC(=O)Nc1nc2c(C)cc(NS(=O)(=O)c3ccc(NC(C)=O)cc3)cc2s1	-	-	-	-
